# Results as given in PubChem BioAssay (NCI).
# The panel holds about 83,000 compounds, 20% with a hit somewhere; the sample as a whole holds those more often.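 The test compound was applied at a single concentration to cells in 96-well plates for 48 hours, and percent growth was recorded.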 A number with no mark means an inactive call. Activity calls are given as the source filed them. How the source made its calls: active means growth percent below 10; inactive means the rest.
# Key:
# Test in all cases: NCI-60 one-dose screen, 48 h (100 = growth as untreated, 0 = no growth, -100 = all killed)
# Conditions in all cases: 10 µM
# HCT-15 colon = tested on: HCT-15 colon
# HT29 colon = tested on: HT29 colon
# SNB-19 CNS = tested on: SNB-19 CNS
# U251 CNS = tested on: U251 CNS
# PC-3 prostate = tested on: PC-3 prostate
# SK-MEL-5 melanoma = tested on: SK-MEL-5 melanoma
# UACC-62 melanoma = tested on: UACC-62 melanoma
# LOX IMVI melanoma = tested on: LOX IMVI melanoma
# SK-MEL-28 melanoma = tested on: SK-MEL-28 melanoma
Structure (SMILES),growth (HCT-15 colon),growth (HT29 colon),growth (SNB-19 CNS),growth (U251 CNS),growth (PC-3 prostate),growth (SK-MEL-5 melanoma),growth (UACC-62 melanoma),growth (LOX IMVI melanoma),growth (SK-MEL-28 melanoma)
O=C1CC[C@@H](C(=O)N[C@H]2CSSC[C@@H](C(=O)N/C=C/c3ccc(O)cc3)NC(=O)[C@H](Cc3ccccc3)NC(=O)[C@@H]3CCCN3C(=O)[C@@H]3CCCN3C2=O)N1,97%,99.8%,94.4%,96.2%,87.3%,97.5%,99.7%,94.5%,101%
O=C(C=P(c1ccccc1)(c1ccccc1)c1ccccc1)c1ccc(Br)cc1,95.2%,79.1%,98.6%,,41.7%,96.6%,67.5%,73.4%,109%
COc1ccc(C2C=C(c3ccc(Cl)cc3)N=C3SC=CN32)c(Br)c1 (stereo unspecified),74%,65.2%,66.9%,70.2%,45.2%,88.6%,75.2%,71.2%,63.5%
CCN(CC)c1ccc(/C=C/C2=[N+](C)c3ccccc3C2(C)C)c(C)c1,10.5%,2.67% (active),20.6%,7.12% (active),7.18% (active),-97.5% (active),-21.4% (active),3.02% (active),9.14% (active)
N#CN1CC[C@H](C(=O)Nc2ncc(-c3ccccc3)s2)C1,3.19% (active),-35.6% (active),12.4%,,11.1%,-56% (active),-37.1% (active),4.1% (active),5.29% (active)
O=[N+]([O-])c1ccc(Br)o1,105%,95.8%,107%,103%,98.8%,96.9%,103%,93.9%,104%
CC(C)/C=N/NC(N)=S,90.6%,62.2%,98.3%,80.8%,55.1%,97.2%,97.3%,96%,99.2%
Oc1ccc(/C=N\Nc2ccccn2)c(O)c1,32.7%,51.6%,29.4%,26.5%,61.3%,39.4%,7.44% (active),-6.3% (active),64.5%
CC(=O)Nc1nc(C)c(C(=O)N/N=C/c2cccn2C)s1,106%,101%,117%,103%,94.9%,98.4%,87.7%,98.4%,105%
COc1cccc(-c2nnc(COc3ccc(-c4nc5ccccc5[nH]4)cc3OC)o2)c1,78.3%,96.1%,98.1%,97%,97.7%,67.4%,95.1%,104%,98.1%
C#CCn1c(-c2cccc(OCCCCl)c2)nc2c1c(=O)n(C)c(=O)n2C,86.9%,102%,97%,90.7%,26%,61.4%,46.2%,93.8%,95.7%
COC(=O)[C@]12CC[C@@H](C)[C@H](C)[C@@H]1C1=CC[C@@H]3[C@@]4(C)CC(=O)[C@H](O)[C@@](C)(CO)[C@@H]4C(=O)C[C@@]3(C)[C@]1(C)CC2,-15.1% (active),-25.6% (active),16.6%,-43.5% (active),-22.3% (active),-80.3% (active),-57.2% (active),-77.9% (active),21.8%
CC(=O)[C@H]1CC[C@H]2[C@@H]3CC[C@@H]4CC=C(C=O)C[C@]4(C)[C@H]3CC[C@]12C,96.7%,90.7%,97.8%,88.5%,78.5%,90.3%,79.1%,93.7%,93.9%
COc1ccc(-c2nc(NC(=O)CS(=O)(=O)c3ccc(F)cc3)sc2C)cc1,18.7%,4.71% (active),86.8%,47.8%,44.1%,35.9%,74.9%,51.6%,88.5%
COc1cc(NS(C)(=O)=O)ccc1Nc1c2ccc(Cl)cc2nc2c(OC)cccc12,-15.4% (active),-37.3% (active),32.8%,5.31% (active),31.9%,0.832% (active),-8.98% (active),-58.7% (active),52.4%
Cc1cc(OI)c(C(C)C)cc1-c1cc(C(C)C)c(OI)cc1C,105%,101%,104%,103%,98.6%,103%,98.7%,93.4%,103%
COc1cc(C)c2sc3ccccc3c(=O)c2c1NCCN(C)C,39.3%,16.3%,65.2%,44.8%,53.4%,36.9%,-90.3% (active),26.4%,54.1%
COc1cccc2c1C(=O)c1c(O)c3c(c(O)c1C2=O)C[C@@](O)(C(=O)COC(=O)c1ccccc1)C[C@@H]3OC1CC(N)C(O)C(C)O1 (stereo partly specified),-72% (active),-95.1% (active),-75.4% (active),-95.4% (active),-95.6% (active),-97.2% (active),-97% (active),-87.1% (active),-88.9% (active)
COc1ccc(-c2ccc(-c3ccc(C(=N)N)c(F)c3)s2)cc1,-78.9% (active),-90% (active),-89.6% (active),-95.1% (active),-88.6% (active),-93.9% (active),-88.9% (active),-84.3% (active),-91.5% (active)
CCC1(C)OC(=O)NC1=O (stereo unspecified),100%,99.9%,108%,99%,79.3%,98.2%,103%,94.3%,108%
CS(=O)(=O)Nc1ccc(Nc2c3ccccc3nc3cc(Cl)ccc23)cc1,39.6%,22.4%,44.7%,19.9%,33.8%,18.6%,36.8%,19.5%,72.6%
COc1cc(OC)cc(-c2n/c(=C\c3c(O)[nH]c4ccc(OC)cc34)cc3c2=Nc2ccccc2-3)c1,44.6%,15.6%,78%,19.7%,94.9%,94.4%,110%,30.4%,102%
